# Measured values as given in the OligoGym collection.
# Molecular target: MOBKL1B
# Experiment: pooled miR-30 sensor sort-seq; sequence = guide strand
# Conditions: shRNA
# Note: reference of the scale not given here.
row,Sequence,sensor-assay potency score (higher = more potent)
1,AATATTAGTACCATCTGCCCAG,0.0511
2,TTTAATATTAGTACCATCTGCC,0.311
3,TTTTAATATTAGTACCATCTGC,-0.715
4,AAGAGTTTCATCATCAAGCTGA,0.471
5,TTGAATGTTTTAGAAGAGCGGC,-0.634
6,TTCATCATCAAGCTGATCTTGA,0.57
7,TAAAAGAATAAAACCAATCTGA,-0.367
8,TAATTCTTGAAGAGGTGCCAGC,-0.967
9,TTAATTCTTGAAGAGGTGCCAG,-0.419

# Molecular target: MOCS3
# Experiment: as above
# Conditions: shRNA
row,Sequence,sensor-assay potency score (higher = more potent)
1,TTAAAGGGTCTAACTCTTGAGC,-0.607
2,TTGCAAATCACATAAATGGGGA,-0.379
3,TTGAGCTGCTGATAAGGACTGG,-0.00969
4,TATTATGGCAATCCACATCTTT,-0.453
5,TTAGAAAGCATTTTGACTGGGG,0.772
6,TAGCGCAGAATCTCATCTCGGG,-0.0421
7,TCAAAGAGCAACAAGCTGCCAC,-0.221
8,AACAAGTGTATCTTTGAGGTAT,0.286
9,TTTGCAAATCACATAAATGGGG,-0.854
10,TTTCTGTGAGTCATTTCCCAGT,-0.966
11,TAGTCGGTGACAGAAACACGCT,-0.908
12,TTGGTCACTGTCTCCGCTGGGG,-0.474
